The full data set covers some 7,900 targets. This sample favours those with a hit. About 0.6% of all pairs of compound and target were hits.
Experiments:
Assay in all cases: log2 fold change, soluble protein after heating vs DMSO (PISA); higher = thermal stabilisation; K562 cells, 10 uM, 30 min; active = over 0.2 and 3.5 SD of the protein, either way, in both replicates (recomputed)
bafetinib = compound: Cc1ccc(NC(=O)c2ccc(CN3CC[C@H](N(C)C)C3)c(C(F)(F)F)c2)cc1Nc1nccc(-c2cncnc2)n1 [bafetinib]
In short: (§1)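 Quantification of soluble protein used TMTpro 16plex LC-MS/MS, with channel sums equalised. Samples were the supernatant after 21,000xg for 90 min of pooled aliquots from K562 cells (2×10^6 cells/mL) treated with 10 μM compound for 30 min, heated for 3 min over 48°C-58°C, and extracted in PBS with 0.5% NP-40 at 4°C. Values, from duplicates, describe thermal stability against control samples on a log2 fold-change scale.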

[1] = compound: Cc1cccc(CC(=O)N2CCc3c2ccc(-c2cn(C)c4ncnc(N)c24)c3F)n1
In short: as §1

nilotinib = compound: Cc1cn(-c2cc(NC(=O)c3ccc(C)c(Nc4nccc(-c5cccnc5)n4)c3)cc(C(F)(F)F)c2)cn1 [nilotinib]
In short: as §1

[2] = compound: Cc1nc(Nc2n[nH]c3c2CN(C(=O)N[C@H](CN(C)C)c2ccccc2)C3(C)C)c2sccc2n1
In short: as §1

dasatinib = compound: Cc1nc(Nc2ncc(C(=O)Nc3c(C)cccc3Cl)s2)cc(N2CCN(CCO)CC2)n1 [dasatinib]
In short: as §1

[3] = compound: Cc1ncc(-c2ccnc(Nc3ccc(S(C)(=O)=O)cc3)n2)n1C(C)C
In short: as §1

[4] = compound: Cn1cc(-c2ccc3c(c2)CCN3C(=O)Cc2cccc(C(F)(F)F)c2)c2c(N)ncnc21
In short: as §1

[5] = compound: Cn1cc(-c2ccc3nnc(C(F)(F)c4ccc5ncccc5c4)n3n2)cn1
In short: as §1

tipifarnib = compound: Cn1cncc1[C@@](N)(c1ccc(Cl)cc1)c1ccc2c(c1)c(-c1cccc(Cl)c1)cc(=O)n2C [tipifarnib]
In short: as §1

mubritinib = compound: FC(F)(F)c1ccc(/C=C/c2nc(COc3ccc(CCCCn4ccnn4)cc3)co2)cc1 [mubritinib]
In short: as §1

Measured: log2 fold change

SNX6 (UniProt Q9UNH7)
active: [3] -0.47
inactive: bafetinib -0.132 | [1] 0.138 | nilotinib -0.214 | [2] 0.012 | dasatinib -0.176 | [4] 0.094 | [5] 0.019 | tipifarnib -0.045 | mubritinib 0.058

SMIM20 isoform 2 (UniProt Q8N5G0)
Sequence of UniProt Q8N5G0 (Q8N5G0 whole entry, looked up): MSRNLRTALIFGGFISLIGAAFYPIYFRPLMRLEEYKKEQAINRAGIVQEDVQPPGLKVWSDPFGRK
inactive: bafetinib -0.011 | [1] -0.011 | nilotinib -0.037 | [2] -0.001 | dasatinib 0.012 | [3] -0.102 | [4] 0.05 | [5] 0.156 | tipifarnib 0.017 | mubritinib 0.009

SRSF6 (UniProt Q13247)
active: [2] -0.813
inactive: bafetinib 0.578 | [1] 0.192 | nilotinib 0.155 | dasatinib 0.079 | [3] 0.095 | [4] -0.251 | tipifarnib 0.212 | mubritinib -0.014

ST6GAL1 (UniProt P15907)
inactive: bafetinib 0.001 | [1] 0.029 | nilotinib 0.168 | [2] -0.048 | dasatinib 0.131 | [3] -0.001 | [4] 0.007 | [5] -0.02 | tipifarnib 0.128 | mubritinib -0.023

SPG11 (UniProt Q96JI7)
inactive: bafetinib -0.493 | [1] -0.584 | nilotinib -0.015 | [2] 0.117 | dasatinib 0.065 | [3] -0.006 | [4] -0.051 | [5] 0.146 | tipifarnib 0.258 | mubritinib -0.009

SLC9A6 isoform 2 (UniProt Q92581)
inactive: bafetinib -0.049 | [1] 0.012 | nilotinib 0.039 | [2] 0.011 | dasatinib 0.017 | [3] -0.002 | [4] -0.019 | [5] 0.026 | tipifarnib 0.047 | mubritinib 0.033

TIMM44 (UniProt O43615)
active: bafetinib -0.355
inactive: [1] 0.045 | nilotinib -0.062 | [2] -0.066 | dasatinib -0.192 | [3] 0.006 | [4] 0.026 | [5] -0.002 | tipifarnib -0.054 | mubritinib 0.001

SMG1 (UniProt Q96Q15)
inactive: bafetinib 0.059 | [1] -0.012 | nilotinib 0.03 | [2] -0.061 | dasatinib -0.266 | [3] -0.015 | [4] -0.035 | [5] 0.023 | tipifarnib -0.098 | mubritinib 0.064

STAT3 (UniProt P40763)
inactive: bafetinib -0.015 | [1] -0.003 | nilotinib -0.097 | [2] -0.216 | dasatinib -0.141 | [3] 0.026 | [4] -0.027 | [5] 0.013 | tipifarnib -0.172 | mubritinib 0.024

STK38L (UniProt Q9Y2H1)
inactive: bafetinib -0.02 | [1] -0.065 | nilotinib -0.032 | [2] -0.238 | dasatinib -0.012 | [3] -0.03 | [4] -0.122 | [5] -0.582 | mubritinib 0.081

TATDN2 (UniProt Q93075)
Sequence of UniProt Q93075 (Q93075 whole entry, looked up): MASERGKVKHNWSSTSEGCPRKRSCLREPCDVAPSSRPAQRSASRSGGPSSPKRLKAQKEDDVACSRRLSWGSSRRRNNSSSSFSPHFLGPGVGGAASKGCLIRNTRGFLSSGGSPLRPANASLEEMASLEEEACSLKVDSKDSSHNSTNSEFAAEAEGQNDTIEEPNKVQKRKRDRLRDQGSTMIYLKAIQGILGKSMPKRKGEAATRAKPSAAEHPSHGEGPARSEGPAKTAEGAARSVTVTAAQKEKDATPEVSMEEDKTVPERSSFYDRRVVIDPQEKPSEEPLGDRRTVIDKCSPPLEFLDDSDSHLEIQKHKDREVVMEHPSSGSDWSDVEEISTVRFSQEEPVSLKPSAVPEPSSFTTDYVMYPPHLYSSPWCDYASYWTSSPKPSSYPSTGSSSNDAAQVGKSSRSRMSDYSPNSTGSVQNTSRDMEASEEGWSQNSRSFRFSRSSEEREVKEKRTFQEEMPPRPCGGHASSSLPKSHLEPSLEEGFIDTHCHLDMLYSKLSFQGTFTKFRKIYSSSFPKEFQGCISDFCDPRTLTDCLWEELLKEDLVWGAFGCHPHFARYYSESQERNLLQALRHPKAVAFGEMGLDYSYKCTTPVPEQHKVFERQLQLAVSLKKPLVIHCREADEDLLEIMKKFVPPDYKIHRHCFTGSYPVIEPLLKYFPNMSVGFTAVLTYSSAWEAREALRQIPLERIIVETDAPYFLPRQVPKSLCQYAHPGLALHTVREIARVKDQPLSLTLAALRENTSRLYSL
inactive: bafetinib 0.088 | [1] -0.151 | nilotinib 0.137 | [2] -0.217 | dasatinib -0.042 | [3] -0.043 | [4] -0.059 | tipifarnib 0.074

TBC1D20 isoform 3 (UniProt Q96BZ9)
inactive: bafetinib -0.03 | [1] -0.083 | nilotinib 0.07 | [2] -0.023 | [3] 0.033 | [4] 0.121 | [5] 0.233 | tipifarnib -0.077 | mubritinib 0.129

SSBP4 (UniProt Q9BWG4)
Sequence of UniProt Q9BWG4 (Q9BWG4 whole entry, looked up): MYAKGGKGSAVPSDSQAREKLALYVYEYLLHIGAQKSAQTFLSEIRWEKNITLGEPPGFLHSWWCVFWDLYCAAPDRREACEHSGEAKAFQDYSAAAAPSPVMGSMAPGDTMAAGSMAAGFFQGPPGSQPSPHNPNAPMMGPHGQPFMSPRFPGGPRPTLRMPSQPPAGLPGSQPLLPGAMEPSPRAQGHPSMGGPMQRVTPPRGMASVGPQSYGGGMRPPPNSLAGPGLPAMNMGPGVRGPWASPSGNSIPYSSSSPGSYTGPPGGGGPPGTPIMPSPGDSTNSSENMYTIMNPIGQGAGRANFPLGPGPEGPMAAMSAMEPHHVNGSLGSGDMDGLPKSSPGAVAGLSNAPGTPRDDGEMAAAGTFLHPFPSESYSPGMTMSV
inactive: bafetinib -0.045 | [1] -0.069 | nilotinib 0.038 | [2] 0.014 | dasatinib -0.021 | [3] 0.053 | [5] 0.033 | tipifarnib 0.301 | mubritinib 0.066

SLC44A2 isoform 2 (UniProt Q8IWA5)
Sequence of UniProt Q8IWA5 (Q8IWA5 whole entry, looked up): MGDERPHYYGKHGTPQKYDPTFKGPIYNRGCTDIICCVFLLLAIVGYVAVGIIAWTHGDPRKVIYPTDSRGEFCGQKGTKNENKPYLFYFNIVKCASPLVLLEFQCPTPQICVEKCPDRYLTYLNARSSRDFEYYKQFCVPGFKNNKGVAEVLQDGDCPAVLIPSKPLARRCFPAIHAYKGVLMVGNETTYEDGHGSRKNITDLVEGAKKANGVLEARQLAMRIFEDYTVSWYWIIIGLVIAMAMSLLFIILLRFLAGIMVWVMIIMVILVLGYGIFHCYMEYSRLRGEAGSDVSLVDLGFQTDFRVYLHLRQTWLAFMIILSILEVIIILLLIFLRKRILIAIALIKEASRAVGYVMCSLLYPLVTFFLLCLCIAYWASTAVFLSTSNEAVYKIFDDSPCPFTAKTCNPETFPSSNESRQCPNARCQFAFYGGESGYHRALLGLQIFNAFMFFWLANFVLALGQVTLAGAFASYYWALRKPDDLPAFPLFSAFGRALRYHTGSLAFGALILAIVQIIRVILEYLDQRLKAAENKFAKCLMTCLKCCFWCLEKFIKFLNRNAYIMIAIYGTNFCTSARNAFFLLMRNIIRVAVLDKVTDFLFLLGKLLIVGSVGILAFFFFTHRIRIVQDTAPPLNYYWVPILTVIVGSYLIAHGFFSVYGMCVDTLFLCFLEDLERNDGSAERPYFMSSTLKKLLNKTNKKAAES
inactive: bafetinib 0.058 | [1] -0.053 | nilotinib 0.13 | [2] 0.008 | dasatinib 0.064 | [3] 0.068 | [4] 0.084 | [5] -0.076 | mubritinib 0.045

STK11IP (UniProt Q8N1F8)
inactive: bafetinib -0.06 | [1] 0.111 | nilotinib -0.081 | [2] 0.058 | dasatinib -0.19 | [3] 0.051 | [4] -0.068 | tipifarnib 0.034 | mubritinib -0.071

SRSF4 (UniProt Q08170)
active: [2] -0.602
inactive: bafetinib 0.215 | [1] -0.064 | nilotinib 0.013 | dasatinib 0.109 | [3] 0.028 | [4] -0.166 | [5] -0.14 | tipifarnib 0.127 | mubritinib -0.109

SMAD2 (UniProt Q15796)
Sequence of UniProt Q15796 (Q15796 whole entry, looked up): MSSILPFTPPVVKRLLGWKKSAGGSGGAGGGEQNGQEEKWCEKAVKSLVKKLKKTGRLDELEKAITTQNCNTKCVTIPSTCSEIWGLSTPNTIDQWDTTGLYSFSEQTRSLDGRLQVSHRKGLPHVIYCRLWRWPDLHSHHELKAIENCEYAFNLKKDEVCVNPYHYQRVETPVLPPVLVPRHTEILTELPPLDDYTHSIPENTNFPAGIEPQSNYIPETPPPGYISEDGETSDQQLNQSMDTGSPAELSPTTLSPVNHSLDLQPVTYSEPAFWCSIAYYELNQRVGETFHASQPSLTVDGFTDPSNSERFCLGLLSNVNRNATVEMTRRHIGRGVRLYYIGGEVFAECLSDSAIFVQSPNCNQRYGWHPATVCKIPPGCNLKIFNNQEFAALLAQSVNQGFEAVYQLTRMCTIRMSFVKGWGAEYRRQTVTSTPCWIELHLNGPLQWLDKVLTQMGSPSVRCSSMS
inactive: bafetinib -0.019 | [1] -0.037 | nilotinib -0.085 | [2] -0.123 | dasatinib -0.13 | [3] -0.14 | [4] 0.023 | [5] 0.057 | tipifarnib 0.012 | mubritinib 0.022

SPIRE1 (UniProt Q08AE8)
Sequence of UniProt Q08AE8 (Q08AE8 whole entry, looked up): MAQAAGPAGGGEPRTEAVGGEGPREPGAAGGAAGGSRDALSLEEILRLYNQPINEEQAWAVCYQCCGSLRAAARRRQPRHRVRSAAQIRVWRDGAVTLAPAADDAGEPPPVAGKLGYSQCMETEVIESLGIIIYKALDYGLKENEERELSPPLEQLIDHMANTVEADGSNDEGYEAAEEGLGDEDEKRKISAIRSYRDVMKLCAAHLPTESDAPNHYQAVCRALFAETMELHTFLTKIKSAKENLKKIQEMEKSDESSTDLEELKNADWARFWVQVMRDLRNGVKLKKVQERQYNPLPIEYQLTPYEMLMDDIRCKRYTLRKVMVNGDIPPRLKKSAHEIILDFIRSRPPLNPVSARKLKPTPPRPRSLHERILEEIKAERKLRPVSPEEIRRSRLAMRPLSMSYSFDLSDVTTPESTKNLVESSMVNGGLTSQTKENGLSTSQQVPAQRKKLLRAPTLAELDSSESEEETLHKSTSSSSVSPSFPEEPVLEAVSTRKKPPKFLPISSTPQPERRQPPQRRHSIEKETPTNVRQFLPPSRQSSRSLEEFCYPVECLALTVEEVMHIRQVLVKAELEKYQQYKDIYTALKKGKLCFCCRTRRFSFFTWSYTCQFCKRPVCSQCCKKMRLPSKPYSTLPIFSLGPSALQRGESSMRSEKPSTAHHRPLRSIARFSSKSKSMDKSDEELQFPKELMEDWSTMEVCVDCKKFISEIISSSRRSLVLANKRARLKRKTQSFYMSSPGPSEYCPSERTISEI
inactive: bafetinib -0.06 | [1] -0.194 | nilotinib 0.007 | [2] 0.063 | [3] -0.046 | [4] -0.155 | [5] -0.026 | mubritinib 0.098

TJP2 isoform 7 (UniProt Q9UDY2)
Sequence of UniProt Q9UDY2 (Q9UDY2 whole entry, looked up): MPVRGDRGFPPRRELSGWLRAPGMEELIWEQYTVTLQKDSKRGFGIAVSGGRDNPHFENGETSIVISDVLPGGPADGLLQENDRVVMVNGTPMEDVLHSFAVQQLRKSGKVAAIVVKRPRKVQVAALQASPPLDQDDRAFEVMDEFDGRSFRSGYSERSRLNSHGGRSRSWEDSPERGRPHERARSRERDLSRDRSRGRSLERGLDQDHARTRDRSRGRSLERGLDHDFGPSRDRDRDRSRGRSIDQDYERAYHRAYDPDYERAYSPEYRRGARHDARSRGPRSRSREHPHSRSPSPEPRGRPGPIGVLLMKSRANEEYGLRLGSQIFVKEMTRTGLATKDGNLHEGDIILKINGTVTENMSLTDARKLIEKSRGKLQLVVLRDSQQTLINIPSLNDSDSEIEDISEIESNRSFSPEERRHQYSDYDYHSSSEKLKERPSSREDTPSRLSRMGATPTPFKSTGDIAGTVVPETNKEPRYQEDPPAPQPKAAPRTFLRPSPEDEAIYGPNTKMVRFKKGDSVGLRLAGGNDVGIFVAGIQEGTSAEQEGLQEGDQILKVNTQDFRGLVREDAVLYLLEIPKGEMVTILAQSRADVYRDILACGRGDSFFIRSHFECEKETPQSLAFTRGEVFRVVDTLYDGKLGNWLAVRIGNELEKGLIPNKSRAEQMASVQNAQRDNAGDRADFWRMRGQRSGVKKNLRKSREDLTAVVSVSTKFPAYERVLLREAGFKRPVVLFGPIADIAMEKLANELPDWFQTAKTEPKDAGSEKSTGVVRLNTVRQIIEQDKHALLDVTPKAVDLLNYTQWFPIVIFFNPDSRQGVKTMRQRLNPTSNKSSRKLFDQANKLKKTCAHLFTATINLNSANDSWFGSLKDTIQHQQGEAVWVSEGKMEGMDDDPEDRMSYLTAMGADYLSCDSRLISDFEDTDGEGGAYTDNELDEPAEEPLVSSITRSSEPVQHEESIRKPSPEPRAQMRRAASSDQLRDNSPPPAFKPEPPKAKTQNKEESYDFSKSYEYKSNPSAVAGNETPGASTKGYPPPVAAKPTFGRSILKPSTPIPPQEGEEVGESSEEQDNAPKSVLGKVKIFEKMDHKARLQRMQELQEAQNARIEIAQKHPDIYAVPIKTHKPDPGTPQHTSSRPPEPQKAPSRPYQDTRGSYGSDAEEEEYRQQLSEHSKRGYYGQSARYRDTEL
inactive: bafetinib 0.05 | [1] 0.149 | nilotinib 0.014 | [2] -0.207 | dasatinib -0.191 | [3] -0.025 | [4] 0.009 | [5] 0.014 | tipifarnib -0.094 | mubritinib 0.002

STK39 (UniProt Q9UEW8)
inactive: bafetinib -0.09 | [1] 0 | nilotinib -0.076 | [2] -0.028 | dasatinib -0.108 | [3] -0.016 | [4] -0.008 | [5] -0.032 | tipifarnib -0.031 | mubritinib -0.083

TGFBR1 isoform 2 (UniProt P36897)
Sequence of UniProt P36897 (P36897 whole entry, looked up): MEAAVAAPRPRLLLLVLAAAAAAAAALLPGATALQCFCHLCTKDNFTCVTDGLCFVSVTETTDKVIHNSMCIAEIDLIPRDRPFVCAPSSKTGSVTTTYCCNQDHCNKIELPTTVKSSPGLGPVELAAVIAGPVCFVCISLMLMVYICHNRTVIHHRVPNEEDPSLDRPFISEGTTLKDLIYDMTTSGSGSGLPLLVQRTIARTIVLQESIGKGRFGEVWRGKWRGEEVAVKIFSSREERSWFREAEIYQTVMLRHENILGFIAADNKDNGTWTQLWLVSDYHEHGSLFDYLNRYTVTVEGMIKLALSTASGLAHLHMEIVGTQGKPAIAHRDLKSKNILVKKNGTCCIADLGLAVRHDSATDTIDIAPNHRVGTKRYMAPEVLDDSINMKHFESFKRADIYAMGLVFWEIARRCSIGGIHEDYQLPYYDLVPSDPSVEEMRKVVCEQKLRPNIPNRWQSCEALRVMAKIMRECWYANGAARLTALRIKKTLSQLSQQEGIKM
inactive: bafetinib -0.009 | [1] -0.052 | nilotinib -0.049 | [2] -0.018 | [3] 0.007 | [4] -0.046 | [5] 0.001 | tipifarnib 0.017 | mubritinib -0.113

STK38 (UniProt Q15208)
active: [2] -0.343
inactive: bafetinib 0.054 | [1] 0 | nilotinib -0.105 | dasatinib -0.136 | [3] 0.009 | [4] 0.035 | [5] 0.008 | tipifarnib -0.079 | mubritinib -0.083

TIMM29 (UniProt Q9BSF4)
inactive: bafetinib -0.051 | [1] -0.077 | nilotinib -0.002 | [2] 0.069 | dasatinib -0.031 | [3] -0.039 | [4] -0.029 | [5] 0.057 | tipifarnib -0.046 | mubritinib 0.064

SLC30A7 (UniProt Q8NEW0)
inactive: bafetinib -0.169 | [1] -0.094 | nilotinib -0.16 | [2] 0.052 | dasatinib 0.04 | [3] 0.003 | [4] 0.048 | [5] -0.026 | tipifarnib 0.023 | mubritinib 0.107

SRXN1 (UniProt Q9BYN0)
Sequence of UniProt Q9BYN0 (Q9BYN0 whole entry, looked up): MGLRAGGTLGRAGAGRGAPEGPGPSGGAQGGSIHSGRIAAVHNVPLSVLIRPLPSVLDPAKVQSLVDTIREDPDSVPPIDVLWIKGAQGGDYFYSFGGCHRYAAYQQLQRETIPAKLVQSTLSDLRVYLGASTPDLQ
inactive: bafetinib -0.011 | [1] -0.157 | nilotinib -0.017 | [2] -0.088 | [3] 0.093 | [4] 0.134 | [5] 0.056 | tipifarnib -0.149 | mubritinib 0.127

SYMPK (UniProt Q92797)
inactive: bafetinib -0.027 | [1] 0.036 | nilotinib -0.192 | [2] -0.001 | dasatinib -0.156 | [3] 0.037 | [4] -0.017 | [5] -0.043 | tipifarnib -0.152 | mubritinib 0.015

SRSF2 (UniProt Q01130)
active: [2] -0.541
inactive: bafetinib 0.02 | [1] -0.062 | nilotinib 0.007 | dasatinib 0.074 | [3] 0.034 | [4] -0.058 | [5] 0 | tipifarnib 0.085 | mubritinib -0.011

TAX1BP1 (UniProt Q86VP1)
inactive: bafetinib 0.011 | [1] -0.095 | nilotinib -0.086 | [2] 0.011 | dasatinib -0.024 | [3] 0.047 | [4] -0.068 | [5] 0.027 | tipifarnib 0.092 | mubritinib 0.045

SRSF10 (UniProt O75494)
inactive: bafetinib 0.044 | [1] -0.1 | nilotinib 0.089 | [2] -0.079 | dasatinib 0.336 | [3] 0.076 | [4] -0.498 | [5] -0.173 | tipifarnib 0.215 | mubritinib -0.089

SMARCE1 (UniProt Q969G3)
inactive: bafetinib -0.181 | [1] 0.041 | nilotinib -0.191 | [2] 0.16 | dasatinib -0.07 | [3] -0.055 | [4] -0.056 | [5] -0.09 | tipifarnib -0.082 | mubritinib -0.274

SLC38A7 (UniProt Q9NVC3)
inactive: bafetinib -0.142 | [1] 0.016 | nilotinib 0.05 | [2] -0.023 | [3] -0.053 | [4] -0.005 | [5] 0.084 | tipifarnib 0.056 | mubritinib -0.007

Source: the supplement of paper PMC10849652
